Bioassay records from PubChem.
This is a sample that favours compounds with a hit; in the whole collection about 19% have one here.
TDP1 cell CPT – DT40-hTDP1 cell growth loss with CPT; chicken DT40 Tdp1-/-;hTDP1 cells + 20 nM CPT, ATP luminescence, 48 h; Potency, µM (doses to about 46.2 µM), most hits filed as inhibitors; 420,000 compounds, 12% hits; AID 686979; note: nearly all actives have a fitted effect of over 55% in size
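Chicken DT40 Tdp1-/- cells stably complemented with human TDP1 were seeded at 400 cells/well in medium containing 20 nM camptothecin, exposed to pin-transferred compounds, and grown at 37 °C for at least 48 hr. Viability was read as ATP luminescence.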
DT40 TDP1 no CPT – qHTS for Inhibitors of human tyrosyl-DNA phosphodiesterase 1 (TDP1): qHTS in cells in absence of CPT; DT40 Tdp1-/- hTDP1 cells, no CPT, ATP luminescence, 48 h; Potency, µM (series often up to 46.2 µM), actives largely listed as inhibitors; 420,000 compounds, 15% hits; note: nearly all actives have a fitted effect of over 55% in size
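DT40 Tdp1-/-;hTDP1 cells, no CPT (DMSO vehicle only), 400 cells/well; compounds pin-transferred; ≥48 hr, 37 °C; CellTiter-Glo 30 min RT dark, luminescence read.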
HT1080 IDH1KD tx – kills HT-1080 cells with IDH1 knockdown | HT-1080 IDH1 knockdown viability, ATP luminescence, 48 h | Potency, µM (highest dose often 46.1 µM), actives largely listed as cytotoxic | 360,000 compounds, 2% hits | AID 686971
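IDH1KD HT-1080 cells, 750/well, RPMI + 5% FBS; compound pinned after 2 h settling; 48 h, 37 °C; CellTiter-Glo luminescence; % activity normalised to DMSO and no-cell wells; curves fitted, classed by r2 and efficacy.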
uPA generation – blocks generation of uPA at the cell surface; cell surface uPA generation assay, qHTS; Potency, µM (highest dose often 38.3 µM), most hits filed as inhibitors; 330,000 compounds, 0.31% hits; AID 540303; active = well fitted inhibition curve with a large enough effect; inconclusive = small, poorly fitted or top-dose-only effect; inactive = no such curve, though single readings can be large or run the other way; tested in mouse RAW 264.7 cells; note: nearly all actives have a fitted effect of over 55% in size
HT1080NT lethal – kills 2HG-producing HT-1080-NT fibrosarcoma cells; HT-1080-NT fibrosarcoma viability, CellTiter-Glo ATP luminescence, 48 h; Potency, µM (highest dose often 46.1 µM), hits mostly cytotoxic; 360,000 compounds, 1.6% hits; AID 686970;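 note: NT is the 2HG producing partner of a matched IDH1 knockdown line; nearly all actives have a fitted effect of over 55% in size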
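Toxicity toward the 2HG-producing NT line was scored as %Activity, normalised to DMSO and no-cell wells, from CellTiter-Glo luminescence after 48 hours' treatment.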
IL1B secr inh – inhibitors of inflammasome signaling (IL-1 beta secretion). THP-1 LPS/ATP IL-1B secretion, AlphaLISA, 16 h; active compounds read low. activity change, % at 57.5 µM. 360,000 compounds, 4.7% hits. AID 743279; in the data active = activity change below about -50%; inconclusive = mostly about -30% to -49%
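THP-1 cells pretreated 1 hr with compounds (up to 57.5 uM final), then stimulated with LPS (250 ng/mL final) plus ATP (1.25 mM final); secreted IL-1B measured by AlphaLISA after 16 hr, decreased signal indicating inhibition.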
A number is an active result; . = inactive; ? = inconclusive; / = no result given; ! = not active in a repeat; [ ] = another dose, or the depositor's remark. Unless noted, calls come from the whole dose curve; as a rule, active = well fitted curve in the direction sought with a large enough effect; inconclusive = small, poorly fitted or top-dose-only effect, or another doubt; inactive = no such curve, though single readings can be large; an effect the other way counts as inactive or inconclusive.

SMILES | TDP1 cell CPT | DT40 TDP1 no CPT | HT1080 IDH1KD tx | uPA generation | HT1080NT lethal | IL1B secr inh
CCC(=O)Nc1nc2ccc3nc(C)sc3c2s1 | ? | 21µM | . | . | . | .
COc1ccc(-n2c(=O)cnc3cnc(Oc4ccccc4)nc32)cc1 | . | ? | / | / | / | /
COc1ccc(CCNC(=O)c2cc(=O)c3ccc(C)cc3o2)cc1OC | ? | 21µM | . | . | . | .
Fc1ccc(-c2cc3nc4c(c(N5CCOCC5)n3n2)CCCC4)cc1 | 18.4µM | 16.4µM | ? | . | ? | ?
COc1cccc(-n2c(SCC(=O)N3CCCCC3)nc3c([nH]c4ccccc43)c2=O)c1 | ? | 21µM | . | . | . | .
COc1cccc(-c2cc(=O)c3cc(NC(C)=O)ccc3[nH]2)c1 | ? | 16µM | ? | ? | . | .
CCN(CC)S(=O)(=O)c1ccc(Cl)c(NC(=O)COC(=O)c2ccc(O)cc2)c1 | ? | ? | . | . | . | .
COc1ccc2c(c1)C1(Nc3ccccc3-c3nc4ccccc4n31)C(=O)N2C (centres undefined) | ? | 20.6µM | . | . | . | .
Cc1cc(C)c2nc3nc(C)c(C)cc3c(N)c2c1 | 8.2µM | 6.51µM | 13µM | . | ? | -88.6
CCCCNc1nc2c(-c3cccc(Br)c3)nnn2c2ccccc12 | . | . | / | / | / | /
COc1ccc([N+](=O)[O-])c2c1CCN2C(=O)CC[C@H](N)C(=O)O | . | . | / | / | / | /
COc1ccc(OC)c(C2C(C(=O)N3CCCCC3)=C(C)Nc3nc4ccccc4n32)c1 (centres undefined) | . | . | / | / | / | /
COc1ccc(S(=O)(=O)N(CCc2ccccc2)CC(=O)Nc2ccc(C)c(C)c2)cc1OC | 14.6µM | 16.4µM | / | / | / | /
COc1ccc(OC)c(CCNC(=O)c2ccc3c(c2)N(Cc2ccc(F)cc2)CCS3)c1 | 21µM | ? | . | . | . | .
O=C1c2cccc3cccc(c23)C(=O)N1OS(=O)(=O)c1ccc(Br)cc1 | ? | 10.3µM | . | . | . | .
O=C(NCc1ccc2c(c1)CCN2C(=O)c1ccc(F)cc1)c1ccc(Br)o1 | 5.2µM | 4.1µM | / | / | / | /
O=[N+]([O-])c1ccc(S(=O)(=O)NCCc2ccncc2)cc1 | . | . | . | . | . | .
Cc1cnc(-c2nc3ccccc3n2C(C(=O)NC(C)(C)C)c2ccncc2)cn1 (centres undefined) | . | . | . | / | . | .
COc1cccc(-c2cc(C(=O)Nc3c(C)nn(Cc4ccccc4Cl)c3C)no2)c1 | 9.2µM | 13µM | / | / | / | /
Cc1cc(C)c2cc(CN(Cc3nnnn3C3CCCCC3)CC3CCCO3)c(=O)[nH]c2c1 (centres undefined) | ? | 13µM | ? | . | ? | .
COc1ccc(OC)c(-c2csc(N(Cc3ccco3)C(=O)c3cccs3)n2)c1 | ? | ? | . | . | . | .
COc1ccc(C(=O)NCc2nc(-c3cccc(C)c3)no2)cc1OC | ? | 16.4µM | / | / | / | /
COc1cc(C(=O)N(CCc2ccccc2)C2=CC3CCC(C2)N3C)cc(OC)c1OC (centres undefined) | . | . | . | . | ? | .
CCCn1c(N)c(C(=O)CSc2nc(C)cs2)c(=O)n(C)c1=O | ? | 11.6µM | . | . | . | .
COc1ccccc1CNC(=O)C1CCN(c2ncnc3c2nc2n3CCCCC2)CC1 | ? | 23µM! | . | . | . | .
SMILES | TDP1 cell CPT | DT40 TDP1 no CPT | HT1080 IDH1KD tx | uPA generation | HT1080NT lethal | IL1B secr inh
O=C(NCc1ccco1)c1ccc2c(c1)N(Cc1ccccc1F)C(=O)c1ccccc1S2(=O)=O | . | ? | / | / | / | /
CC(=O)N/C(=C\c1ccccc1)C(=O)OCC(=O)NC(=O)c1ccccc1 | . | . | . | . | . | .
Cc1ccc2[nH]c(=O)c3cc(C(=O)NCCC(C)C)sc3c2c1 | ? | ? | . | . | ? | .
O=C(NCC(c1ccco1)N1CCN(c2ccccc2F)CC1)c1ccc2c(c1)OCO2 (centres undefined) | ? | 18µM | ? | ? | . | .
C#CCN1C(=O)C(O)(CC(=O)/C=C/C=C/c2ccccc2)c2ccccc21 (centres undefined) | ? | 23µM | . | . | . | .
Clc1ccc(-c2cc3ccccc3nc2N2CCOCC2)cc1 | ? | ? | . | . | . | .
C=C1C=C(C)n2ncc(C(=O)Nc3ccc(C)cn3)c2N1 | . | ? | . | / | . | /
NC(=O)CN1C(=O)C(O)(CC(=O)/C=C\C=C\c2ccccc2)c2ccccc21 (centres undefined) | ? | ? | . | . | . | -86
Cc1ccc2c(c1)c(=O)c1ccccc1n2CCCC(=O)Nc1c(F)cccc1F | . | . | / | / | / | /
O=C1COc2ccc(C(=O)COC(=O)c3nc(Cl)ccc3Cl)cc2N1 | ? | . | . | . | . | .
Cc1ccc(S(=O)(=O)CCC(=O)OCC(=O)Nc2sccc2C#N)cc1 | . | . | . | / | . | .
CCn1cc(C(=O)NCc2ccc(Cl)cc2)c(=O)c2cc(S(=O)(=O)N(C)C)ccc21 | ? | 20.6µM | . | . | . | -68.6
COc1ccc(C)cc1S(=O)(=O)n1c([N+](=O)[O-])cnc1C | . | . | . | . | . | .
CN(Cc1ccccc1F)c1ncnc2sccc12 | ? | 20.6µM | . | . | . | .
COc1ccc(CC(=O)NCc2ccc3c(c2)cc(C)n3C)cc1OC | . | 14.6µM | . | . | . | .
C(=N\NC1=Nc2cccc3cccc1c23)/c1ccccn1 | 8.2µM | 9.2µM | ? | ? | . | .
CC(C)c1ccc2oc(=O)cc(CN3CCN(c4ccccc4)CC3)c2c1 | ? | ? | . | . | . | .
Cc1ccc(NC(=S)/C(C#N)=C2/Nc3ccccc3S2)cc1 | 29.1µM | 23.1µM | . | / | ? | .
CCN1CCN(Cc2c3ccccc3cc3ccccc23)CC1 | ? | ? | . | . | . | -86
COc1cccc(CN(C)C(=O)c2ccc(OCC(=O)Nc3cccc(C(F)(F)F)c3)c(OC)c2)c1 | 10.3µM | 9.2µM | ? | . | ? | -62.3
Cc1cccc(-n2cc(-c3ccccc3)c3c(NC(C)C)ncnc32)c1 | 21µM | 23µM | / | / | / | /
Cc1cc(-n2cnnn2)cc(C)c1S(=O)(=O)NCCOc1ccccc1 | . | . | . | . | . | .
CCOc1cc(CNCCN2CCOCC2)ccc1OCc1ccccc1Cl | ? | 18.4µM | ? | . | ? | ?
